A short description of test [1]: anti-His antibody binders, primary screen, artefact control for SMM control protein annotation, biochemical, small-molecule microarray, 635 nm fluorescence (AID 1128).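 Also: score merges feature fluorescence with signal-to-noise for each printed compound spot.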 Conditions: anti-His Alexa647 antibody binding, higher = more signal.
Test [2] has as its system Human papillomavirus type 1a E7 protein (residues 1-88). The experiment in a line: HPV1a E7 small-molecule binders, primary screen, biochemical, small-molecule microarray, residues 1-88, 635 nm (AID 1129). Conditions: small-molecule microarray binding, fluorescence 635 nm; higher = more signal.
The target in test [3] is Focal adhesion kinase 1 (Homo sapiens) (UniProt Q05397). The experiment in a line: small-molecule microarray binders of FAK, primary screen, biochemical, 635/667 nm fluorescence, BSA, DTT (AID 1130).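 Also: composite of spot emission at 667 nm and signal to noise over triplicate slides.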 Conditions: PTK2 binding, 635 nm fluorescence, higher = more signal.
Test [4] deals with Fibrinogen (Alexa647-labelled). In words: fibrinogen binders on compound microarrays, profiling panel, artefact control for SMM control-protein annotation, biochemical, small-molecule microarray, 635/667 nm fluorescence (AID 1131).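 Also: z-score merges 667 nm fluorescence with per-spot signal-to-noise over triplicate slides.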 The following applies: fibrinogen-A647 binding fluorescence, higher = more signal.
Test [5] deals with Follistatin (Homo sapiens) (UniProt P19883). The experiment in a line: follistatin binders on small-molecule microarrays, primary screen, biochemical, small-molecule microarray, 635/667 nm fluorescence (AID 1132). The following applies: FST binding, 635 nm fluorescence, higher = more signal.
Test [6] addresses Fibroblast growth factor 2 (Homo sapiens) (UniProt P09038). In words: FGF2 binders on small-molecule microarrays, primary screen, biochemical, small-molecule microarray, 635/667 nm fluorescence (AID 1133). Conditions: small-molecule microarray binding, FGF2, fluorescence 635/667; higher = more signal.
A short description of test [7]: mitochondrial membrane potential change in A549 cells, profiling panel, cell-based, JC-1 fluorescence, basal, 24 h, 100 nL (AID 1138).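 Also: A549 lung adenocarcinoma cells under basal conditions with no added stimulus; test concentration not given here.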 Conditions: higher = more signal.
The next test relates to Lefty1. In words: Lefty1 binders on small-molecule microarrays, primary screen, biochemical, small-molecule microarray, 635/667 nm fluorescence (AID 1139). Conditions: small-molecule microarray binding, fluorescence 635/667; higher = more signal.
Test [8] relates to wheat germ agglutinin (Triticum aestivum), Alexa647-labelled. In words: wheat germ agglutinin binders on compound microarrays, profiling panel, artefact control for SMM control-protein annotation, biochemical, small-molecule microarray, 635/667 nm fluorescence (AID 1140).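 Also: score merges 667 nm feature emission with signal to noise over triplicate slides.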 Conditions: WGA-A647 binding, 635 nm fluorescence, higher = more signal.
The target of test [9] is Luciferin 4-monooxygenase (Photinus pyralis) (UniProt P08659). In words: firefly luciferase enzyme inhibitors, primary screen, biochemical, luminescence, purified enzyme, 2006 set (AID 1141).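 Also: cell-free assay with purified firefly luciferase at 100 ng per well in PBS; test concentration not given here.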 Conditions: SteadyGlo luminescence, 30 min, higher = more signal, called active from +8 up or from −8 down.
For test [10], the system named is Wnt5a (protein binding on small-molecule microarray). The experiment in a line: Wnt5a binders on small-molecule microarray, primary screen, biophysical, 635/667 nm fluorescence (AID 1142).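 Also: fluorescence read at 667 nm with signal to noise per printed feature.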 Conditions: 635 nm fluorescence, higher = more signal.
The nature of test [11]: cell viability in Huh7 cells, primary screen, cytotoxicity control for HCV replication inhibitor project, CellTiter-Glo luminescence, basal, 48 h (AID 1143).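 Also: Huh7 hepatoma cells carrying a hepatitis C replication reporter with no stimulus; test concentration not given here.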 Conditions: Huh7 HCV replicon, higher = more signal, called active from +8 up or from −8 down.
A short description of test [12]: P. aeruginosa biofilm formation inhibitors, primary screen, PAO1 strain, BacTiter-Glo luminescence, LB-PBS (AID 1144). The following applies: 12 h, higher = more signal.
The nature of test [13]: CREB reporter modulators without forskolin, primary screen, cell-based, PC12, CRE-LacZ reporter, unstimulated (AID 1145). Conditions: no forskolin, luminescence, 4.5 h, higher = more signal, called active from +8 up or from −8 down.
The nature of test [14]: CREB reporter modulators under forskolin, primary screen, cell-based, PC12, CRE-LacZ reporter, forskolin-stimulated (AID 1146).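 Also: PC12 cells with 6xCRE LacZ reporter stimulated by forskolin 10 µM; beta-galactosidase reporter signal reflecting CREB driven transcription.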 The following applies: luminescence, 4.5 h, higher = more signal, called active from +8 up or from −8 down.
Test [15] deals with Streptavidin (Streptomyces avidinii) (UniProt P22629). The experiment in a line: streptavidin binders on small-molecule microarray, primary screen, artefact control for SMM compound annotation, biophysical, 635/667 nm fluorescence (AID 1147).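 Also: signal reflects streptavidin binding to arrayed compounds as a control protein.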 The following applies: streptavidin binding, higher = more signal.
A short description of test [16]: small-molecule binders of probe aInhba, primary screen, biochemical, small-molecule microarray, 635/667 nm fluorescence (AID 1148).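 Also: score merges 667nm spot fluorescence with signal-to-noise for antibody binding to printed compounds.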 The following applies: higher = more signal.
In test [17] the target is Torsin-1A (Homo sapiens) (UniProt O14656). The experiment in a line: torsin A binders from cell lysate, primary screen, small-molecule microarray, wild-type, 635/667 nm (AID 1149). The following applies: COS7 hTOR1A-WT lysate, 635 nm fluorescence, higher = more signal.
The target is the same in test [18]. The experiment in a line: small-molecule binders of mutant TOR1A in lysate, primary screen, cell lysate, small-molecule microarray, COS7 lysate, 635/667 nm fluorescence (AID 1150).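 Also: score pools 667 nm emission and signal to noise measuring lysate protein binding.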 The following applies: COS7 hTOR1A mutant lysate, 635 nm fluorescence, higher = more signal.
Test [19] relates to Sonic hedgehog protein (Shh). The experiment in a line: small-molecule binders of Shh protein, primary screen, biochemical, small-molecule microarray, 635/667 nm fluorescence (AID 1151).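 Also: Shh protein binding to compounds spotted on small-molecule microarray slides; score combines spot fluorescence intensity with signal-to-noise across triplicate slides.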 The following applies: small-molecule microarray binding, 635 nm fluorescence; higher = more signal.

Active and inactive are the calls of the source. Unless noted, no rule for the calls is given here.

Sequence of Follistatin (Homo sapiens) (P19883 whole entry, looked up): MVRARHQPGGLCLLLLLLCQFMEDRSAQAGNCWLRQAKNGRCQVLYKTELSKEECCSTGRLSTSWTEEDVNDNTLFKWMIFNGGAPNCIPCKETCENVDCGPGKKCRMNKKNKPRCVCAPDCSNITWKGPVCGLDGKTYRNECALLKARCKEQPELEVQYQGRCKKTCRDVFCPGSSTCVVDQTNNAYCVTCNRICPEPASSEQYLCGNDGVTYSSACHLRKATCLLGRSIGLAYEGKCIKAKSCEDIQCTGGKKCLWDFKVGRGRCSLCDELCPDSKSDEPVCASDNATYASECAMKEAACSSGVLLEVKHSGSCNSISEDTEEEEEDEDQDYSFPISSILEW
Sequence of Focal adhesion kinase 1 (Homo sapiens) (Q05397 whole entry, looked up): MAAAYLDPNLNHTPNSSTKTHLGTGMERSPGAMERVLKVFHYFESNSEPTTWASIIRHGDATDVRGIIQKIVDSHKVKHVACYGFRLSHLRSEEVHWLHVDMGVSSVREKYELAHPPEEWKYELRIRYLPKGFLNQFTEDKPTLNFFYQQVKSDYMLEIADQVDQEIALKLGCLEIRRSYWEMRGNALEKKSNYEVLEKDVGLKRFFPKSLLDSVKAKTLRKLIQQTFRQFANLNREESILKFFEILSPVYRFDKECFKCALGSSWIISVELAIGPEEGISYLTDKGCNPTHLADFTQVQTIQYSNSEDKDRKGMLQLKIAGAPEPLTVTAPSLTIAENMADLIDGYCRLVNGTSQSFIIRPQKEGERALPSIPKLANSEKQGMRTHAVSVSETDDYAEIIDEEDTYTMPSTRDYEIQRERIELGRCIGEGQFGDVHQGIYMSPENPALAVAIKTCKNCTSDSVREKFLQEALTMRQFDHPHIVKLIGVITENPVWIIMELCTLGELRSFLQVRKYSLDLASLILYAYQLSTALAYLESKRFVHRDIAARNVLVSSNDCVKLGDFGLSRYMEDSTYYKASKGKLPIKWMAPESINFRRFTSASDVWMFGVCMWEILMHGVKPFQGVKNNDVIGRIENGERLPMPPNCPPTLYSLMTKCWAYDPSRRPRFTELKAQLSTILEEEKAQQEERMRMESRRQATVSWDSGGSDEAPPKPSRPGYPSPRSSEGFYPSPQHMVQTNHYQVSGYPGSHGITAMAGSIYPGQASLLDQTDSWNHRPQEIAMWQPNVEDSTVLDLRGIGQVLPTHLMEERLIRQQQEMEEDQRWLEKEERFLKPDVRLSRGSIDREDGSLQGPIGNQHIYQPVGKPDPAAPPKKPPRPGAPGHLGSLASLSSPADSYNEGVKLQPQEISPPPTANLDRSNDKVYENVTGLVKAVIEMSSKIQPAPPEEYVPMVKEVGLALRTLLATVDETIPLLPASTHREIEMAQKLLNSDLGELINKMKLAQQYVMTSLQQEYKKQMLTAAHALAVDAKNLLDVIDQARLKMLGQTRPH
Sequence of Torsin-1A (Homo sapiens) (O14656 whole entry, looked up): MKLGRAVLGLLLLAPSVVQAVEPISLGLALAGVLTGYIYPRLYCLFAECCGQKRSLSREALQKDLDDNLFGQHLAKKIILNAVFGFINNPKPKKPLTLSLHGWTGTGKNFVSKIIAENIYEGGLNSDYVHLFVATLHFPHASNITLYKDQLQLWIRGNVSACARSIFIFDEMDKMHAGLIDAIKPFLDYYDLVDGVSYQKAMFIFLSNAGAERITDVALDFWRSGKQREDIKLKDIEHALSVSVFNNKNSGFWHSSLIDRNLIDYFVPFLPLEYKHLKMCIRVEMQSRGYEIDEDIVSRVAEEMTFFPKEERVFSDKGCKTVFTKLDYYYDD
Sequence of Luciferin 4-monooxygenase (Photinus pyralis) (P08659 whole entry, looked up): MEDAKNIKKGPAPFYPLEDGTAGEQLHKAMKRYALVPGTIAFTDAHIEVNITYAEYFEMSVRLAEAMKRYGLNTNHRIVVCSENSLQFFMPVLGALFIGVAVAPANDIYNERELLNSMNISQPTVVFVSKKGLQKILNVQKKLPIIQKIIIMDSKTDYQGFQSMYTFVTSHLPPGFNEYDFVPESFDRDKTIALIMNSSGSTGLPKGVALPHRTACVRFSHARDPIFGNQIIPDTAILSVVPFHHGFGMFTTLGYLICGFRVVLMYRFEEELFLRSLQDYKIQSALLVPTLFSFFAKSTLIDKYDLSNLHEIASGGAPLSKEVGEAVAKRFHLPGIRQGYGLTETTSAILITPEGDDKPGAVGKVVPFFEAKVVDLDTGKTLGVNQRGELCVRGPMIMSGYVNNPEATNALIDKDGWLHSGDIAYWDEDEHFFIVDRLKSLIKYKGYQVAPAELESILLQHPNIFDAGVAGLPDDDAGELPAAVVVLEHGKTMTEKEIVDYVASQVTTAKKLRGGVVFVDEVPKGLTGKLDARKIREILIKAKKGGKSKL
Sequence of Streptavidin (Streptomyces avidinii) (P22629 whole entry, looked up): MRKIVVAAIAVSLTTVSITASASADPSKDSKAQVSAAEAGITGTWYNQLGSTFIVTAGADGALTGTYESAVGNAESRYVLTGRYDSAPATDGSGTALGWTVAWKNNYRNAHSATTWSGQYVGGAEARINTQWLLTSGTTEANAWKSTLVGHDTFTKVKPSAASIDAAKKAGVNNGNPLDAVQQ
Sequence of Fibroblast growth factor 2 (Homo sapiens) (P09038 whole entry, looked up): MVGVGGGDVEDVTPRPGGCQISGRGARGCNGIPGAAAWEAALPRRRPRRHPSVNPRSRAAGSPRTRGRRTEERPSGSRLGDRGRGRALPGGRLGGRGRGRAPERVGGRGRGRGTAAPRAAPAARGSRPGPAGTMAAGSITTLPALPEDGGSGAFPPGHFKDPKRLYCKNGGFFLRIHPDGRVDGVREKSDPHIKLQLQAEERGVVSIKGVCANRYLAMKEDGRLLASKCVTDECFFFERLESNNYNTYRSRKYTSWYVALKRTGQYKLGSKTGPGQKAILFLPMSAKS

Regarding `CN(C)CCCCCCNC(=O)[C@@H]1C[C@@H]2C(=O)NCC(=O)N2[C@@H]1c1cccc(OCCO)c1`, the composite z-score in [1] is 2.96; in test [2], 1.28; in [3], 0.446; in test [4] it was 0.232; in test [5] it was 1.34; in [6], 0.826. In addition, the composite z-score is 1.36 in the test with Lefty1; -0.0165 in test [8]; 1.21 in test [10]; 0.312 in test [15]; 0.105 in test [16]; 1.14 with Torsin-1A (Homo sapiens) [17]. Further, the results for the composite z-score (with Torsin-1A (Homo sapiens) [18]; in test [19]) were 2.07 and 1.64, respectively. Moreover, the z-score in test [7] was 0.295; in test [9], -0.791 (inactive); in [11], 0.105 (inactive); in test [12], -0.418 (inactive); in [13], -0.549 (inactive); in [14], -0.832 (inactive).

In the case of `[N-]=[N+]=NCc1ccccc1C[C@@]1(C(=O)NCc2ccccc2)N=C(c2ccc(OCCCO)cc2)O[C@@H]1c1ccccc1CN=[N+]=[N-]`, the composite z-score stood at 1.44 in test [1]; 1.17 in [2]; 0.96 in test [3]; 0.915 in test [4]; 0.557 in [5]; 0.0516 in test [6]. In addition, the composite z-score in the test with Lefty1 is -0.621; in test [8], 1.03; in test [10] it was 0.262; in test [15], 1.19; in test [16], 0.406; with Torsin-1A (Homo sapiens) [17], 0.327. Moreover, the composite z-score was 0.367 with Torsin-1A (Homo sapiens) [18] and -0.603 in [19]. The z-score in [7] was 0.573; in test [9] it was 0.0675 (inactive); in [11], -3.35 (inactive); in test [12], 0.503 (inactive); in test [13], 0.297 (inactive); in [14], 0.448 (inactive).

As for `COc1ccc([Si](C)(C)[C@H]2[C@H](CCO)O[C@@]3(C(=O)N(Cc4cccc(N5C(=O)c6cccc7cccc5c67)c4)c4ccccc43)[C@@H]2C)cc1`, the composite z-score in test [1] is 0.86; in [2] it was 0.586; in test [3] it was 1.02; in test [4] it was 0.53; in test [5] it was -0.16; in test [6], -0.23. The composite z-score in the test on Lefty1 is -0.0439; in test [8], 0.563; in test [10], 0.346; in test [15] it was 0.343; in test [16], -0.176; with Torsin-1A (Homo sapiens) [17] it was -0.697. Also, the results for the composite z-score (with Torsin-1A (Homo sapiens) [18]; in [19]) were -0.318 and 0.329, respectively. In addition, the z-score in test [7] was 0.325; in test [9] it was 0.669 (inactive); in [11], -6.95 (inactive); in test [12] it was 0.0998 (inactive); in test [13], -0.011 (inactive); in test [14], -1.37 (inactive).

`COC(=O)[C@@]1(Cc2ccc(F)cc2)[C@H]2c3cc(C(=O)N(C)C)n(Cc4ccccn4)c3C[C@H]2CN1C(=O)c1ccccc1`: the composite z-score is 1.12 in test [1]; 1.26 in test [2]; 1.08 in [3]; 0.685 in test [4]; 0.251 in test [5]; -0.281 in test [6]. Also, the composite z-score was -0.12 with Lefty1; 0.647 in test [8]; -0.0131 in test [10]; 0.751 in test [15]; 0.349 in [16]; 1.17 with Torsin-1A (Homo sapiens) [17]. Also, the composite z-score with Torsin-1A (Homo sapiens) [18] was 1.05; in [19], -0.285. Besides, the z-score in [7] is 1.04; in [9], 3 (inactive); in test [11], -1.17 (inactive); in [12], -0.75 (inactive); in test [13], -0.947 (inactive); in test [14], 0.431 (inactive).

For the origin of these results see PubChem BioAssay.
